± gives the standard deviation of the averaged measurements. Over roughly 33,000 sequences, “E-score (rank enrichment, -0.5 to 0.5)” has its median near -0.0028; the highest 2% begin near 0.23. For the sample, the highest values were picked, then their nearest neighbours and some sequences at random.
System: 2Sb-muMax20 (muMax20 with two 1,3-bis(methyl)benzene Cys staples, A13C/A17C and Q88C/A92C, C-terminal Lys)
Assay: PBM 8-mer E-score (E-score (rank enrichment, -0.5 to 0.5)); higher = stronger preferential binding
Method: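 Protein binding microarray (universal PBM chip covering all 10-mers in fixed probe flanks) with chemically synthesized human Max(13-93) bHLH-LZ analogs (not full-length Max) bearing noncanonical residues (hArg, Tha, Aib, Nle at 65) and aromatic Cys staples. Read-out per 8-mer (and its reverse complement): E-score (rank-based enrichment, -0.5 to 0.5) and Z-score of median probe intensity.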

Sequence | PBM 8-mer E-score
AACATGTG | 0.344 ± 0.044
CAGAAAAA | -0.0726 ± 0.05
CCATCGCG | 0.124 ± 0.044
CAGGAGAA | 0.107 ± 0.037
ACCACGAC | -0.0523 ± 0.04
TACAAATA | 0.166 ± 0.013
AATGAATA | 0.156 ± 0.018
CAATACAC | 0.0179 ± 0.049
GACATATA | 0.0756 ± 0.061
CTTAGTAC | 0.0932 ± 0.025
ACATGTGG | 0.246 ± 0.04
GTACAAAA | 0.27 ± 0.0082
GGGATCCA | -0.0748 ± 0.046
GATTAATC | -0.0411 ± 0.03
CCAATCTC | 0.256 ± 0.024
AATTGGAG | 0.0796 ± 0.067
AATGAGGC | 0.0433 ± 0.059
TATCCCCA | 0.282 ± 0.018
GTATTAAA | 0.177 ± 0.05
GACTCAGA | -0.115 ± 0.064
AACCCTTC | 0.11 ± 0.054
AATATGTG | 0.139 ± 0.033
CATATGCG | 0.192 ± 0.0076
CGATTCCC | 0.142 ± 0.0041
CACATGCG | 0.124 ± 0.051

Sequence | PBM 8-mer E-score
CGGTAGCA | 0.0259 ± 0.0084
GTGCACAC | -0.0164 ± 0.1
GATGATTA | -0.00815 ± 0.038
ATATTATG | 0.277 ± 0.026
GCGAACCA | -0.037 ± 0.021
AGTTAGAA | 0.0284 ± 0.083
ATTTGGGG | 0.267 ± 0.0073
CGATGGTA | -0.0858 ± 0.023
CCGCCTCG | -0.04 ± 0.07
ACGGTCAG | -0.313 ± 0.0032
TGAATGCA | 0.167 ± 0.015
CTTCCCGC | 0.0401 ± 0.037
AATCCCCC | -0.219 ± 0.0031
ACCCCACT | 0.293 ± 0.044
CACGTGCA | 0.417 ± 0.026
ATGTAACA | 0.242 ± 0.031
CAAGTGTA | 0.231 ± 0.042
GCACAACA | 0.263 ± 0.066
ACTATAGC | -0.0113 ± 0.072
AGTATAAA | 0.188 ± 0.0027
ATAAACAC | 0.0999 ± 0.056
TATAGGAA | 0.255 ± 0.038
ACAATACC | 0.247 ± 0.01
TTAGATAA | 0.113 ± 0.021
AAGGGAGG | 0.0917 ± 0.039

Sequence | PBM 8-mer E-score
ATAAATAC | 0.288 ± 0.028
AGTTGGGC | 0.0922 ± 0.0035
CCATGTAG | 0.172 ± 0.0065
CTCATGTA | 0.0268 ± 0.039
CAACCCTA | 0.019 ± 0.059
AATTGAAA | 0.272 ± 0.014
TCCGGGAA | -0.184 ± 0.07
ACCTTGCA | 0.0732 ± 0.0055
AAATAAAT | 0.172 ± 0.013
ACCTGCCC | -0.236 ± 0.049
AACGTTAC | 0.0258 ± 0.019
TGGAATAA | 0.0314 ± 0.022
AGAATTGA | -0.00649 ± 0.005
TAACGATA | 0.261 ± 0.025
ACGTGTAC | 0.147 ± 0.019
ACTGTTAG | -0.0514 ± 0.065
CCTTACTC | 0.123 ± 0.032
GTTAATGA | 0.148 ± 0.06
AACAACAA | 0.194 ± 0.033
ATTGTTTG | 0.106 ± 0.05
AATAAGTG | 0.17 ± 0.066
CGTGCATA | 0.165 ± 0.016
CACCAGAA | -0.00913 ± 0.061
TACATCGA | 0.106 ± 0.022
CCACGCGG | 0.323 ± 0.026

Sequence | PBM 8-mer E-score
CCGGCCCC | -0.0874 ± 0.098
GGCAATAC | -0.0237 ± 0.039
TAACGTTA | 0.0083 ± 0.027
CTTAGGCA | -0.203 ± 0.024
AGGTAGCG | -0.0415 ± 0.0036
CACTTGGG | 0.176 ± 0.012
ATTCCGTA | -0.178 ± 0.0038
ATTAATTA | 0.263 ± 0.034
AATGAAGT | 0.238 ± 0.026
AGTCGCAT | 0.00112 ± 0.0029
GATTCCCA | -0.109 ± 0.031
CATTACCC | -0.0464 ± 0.014
AAGTGGGC | 0.0223 ± 0.023
ATGCATTG | 0.133 ± 0.0027
GTATACAC | 0.0536 ± 0.025
ATTGTACC | 0.178 ± 0.035
GCTGGCTA | -0.249 ± 0.011
AATGGCGG | -0.0858 ± 0.063
AGTTGCTA | 0.0844 ± 0.05
GACGTGGC | -0.00165 ± 0.017
CAACTTGC | -0.1303 ± 0.0012
CTAACCGC | -0.0848 ± 0.018
ATGGGAAA | 0.00532 ± 0.065
CTATGCGC | -0.0257 ± 0.0089
ATTTTGTA | 0.271 ± 0.013

Sequence | PBM 8-mer E-score
ATCGTTGG | -0.105 ± 0.092
GAGTTAAC | 0.0742 ± 0.055
ATGGGGGG | -0.078 ± 0.064
AAAATGAC | 0.134 ± 0.0081
AAACACGA | 0.14 ± 0.053
CGGATAAA | 0.0371 ± 0.069
CGTCAATA | -0.0166 ± 0.034
ACGTGGAG | 0.279 ± 0.0086
ATTCTGAA | 0.0149 ± 0.024
ATTGCTAG | 0.141 ± 0.019
AATTCCAG | 0.0496 ± 0.043
GTTGGGCA | 0.024 ± 0.041
AAAACATA | 0.1684 ± 0.0003
ACGAGCAA | 0.00429 ± 0.043
ATGAAAAC | 0.0577 ± 0.019
AACAATTC | 0.141 ± 0.011
AGTTGGGA | -0.0331 ± 0.025
ACCACGTG | 0.432 ± 0.025
GTAAACGA | -0.00855 ± 0.0052
CTCCACTA | 0.0307 ± 0.041
ACGCGCGC | 0.1365 ± 0.00093
CACTATTA | 0.133 ± 0.036
AAGTGCCC | 0.0017 ± 0.086
AAGCCGCC | -0.0339 ± 0.045
CAATATGA | 0.159 ± 0.05

Sequence | PBM 8-mer E-score
CACCCCTG | 0.0699 ± 0.055
GGGGATCA | 0.0797 ± 0.027
CCATGCGA | 0.0911 ± 0.01
AATACGAG | 0.239 ± 0.016
ATCACGCC | 0.0526 ± 0.033
CTGGTGGA | -0.184 ± 0.0071
TCACCCGA | -0.0977 ± 0.0029
AATATTCT | 0.133 ± 0.011
CAATCACG | 0.231 ± 0.021
CACCCCAC | 0.319 ± 0.067
AAACCCCA | 0.232 ± 0.033
GCGCGCGA | 0.0594 ± 0.082
CTGATACA | -0.049 ± 0.059
TAGCTACA | 0.0611 ± 0.017
CGCATGCG | 0.279 ± 0.067
GCCCCAAA | 0.117 ± 0.0026
ATCAATTC | 0.0558 ± 0.082
GACATCTA | -0.1 ± 0.066
ATGTTGAC | 0.0701 ± 0.026
CATAATTA | 0.203 ± 0.039
CATTAATA | 0.148 ± 0.024
CATCATAA | 0.142 ± 0.0093
ATAGCAAA | 0.1715 ± 0.0012
ACGCTGCC | -0.0685 ± 0.038
GGTAATTA | 0.24 ± 0.0065

Sequence | PBM 8-mer E-score
CCTACACG | -0.0783 ± 0.048
AAACATAC | 0.199 ± 0.015
AAGATACA | 0.245 ± 0.033
CTGATTAA | 0.0112 ± 0.038
ATGACTGC | 0.00213 ± 0.035
AATTGGGG | 0.317 ± 0.0083
ACATTTTA | 0.242 ± 0.054
GCTCATTA | 0.155 ± 0.098
AGAGTACT | 0.0199 ± 0.063
AGGGTCCC | -0.337 ± 0.0037
CGAATCAA | 0.2677 ± 0.00054
CATATTAG | 0.132 ± 0.032
AACGGCGA | -0.0512 ± 0.014
ACACATGA | -0.0128 ± 0.068
ATGGTAAC | 0.184 ± 0.066
CCGAATTA | -0.0865 ± 0.076
CGTGGGAC | 0.0245 ± 0.068
ACACGTGG | 0.416 ± 0.0009
AGAGCAAA | -0.124 ± 0.036
ACTTAAGA | 0.00227 ± 0.079
CCCGAAAA | 0.0645 ± 0.051
AGTGGGTC | -0.178 ± 0.017
CGGCTGAG | -0.16 ± 0.018
GCGAAGCC | -0.143 ± 0.0091

— the supplement of paper PMC12636033
